Data on 60 compounds can be found in PubChem BioAssay.

A number with no mark means an inactive call. Active and inactive are the calls of the source. The rule behind the calls is not given here.

The test system of this assay is Aerobactin synthetase IucA (Klebsiella pneumoniae hvKP1). Put plainly: IucA enzyme inhibition, primary screen, biochemical, Spectrum library (AID 1346200).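 Note: 100% = wells without compound and 0% = wells lacking enzyme.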 Particulars: malachite green pyrophosphate, A620, at 8 µM, active compounds read low.

Consider `O=c1c(O)c(-c2ccc(O)c(O)c2)oc2cc(O)ccc12`, for which the activity remaining was 101%. Regarding `O=C(O)CN(CC(=O)O)Cc1cc2c(-c3ccccc3C(=O)O)c3cc(CN(CC(=O)O)CC(=O)O)c(=O)cc-3oc2cc1O`, the activity remaining was 113%. Consider `CC(=O)N(O)CCCCCNC(=O)CCC(=O)N(O)CCCCCNC(=O)CCC(=O)N(O)CCCCCN`, for which the activity remaining is 117%. The value for `COC1CC2CCC(C)C(O)(O2)C(=O)C(=O)N2CCCCC2C(=O)OC(C(C)CC2CCC(O)C(OC)C2)CC(=O)C(C)/C=C(\C)C(O)C(OC)C(=O)C(C)CC(C)/C=C/C=C/C=C/1C` (stereo not given) was 107%; that for `CCC(=O)O[C@H]1[C@H](O[C@@H]2[C@@H](C)[C@H](O[C@H]3C[C@@](C)(OC)[C@@H](O)[C@H](C)O3)[C@@H](C)C(=O)O[C@H](CC)[C@@](C)(O)[C@H](O)[C@@H](C)C(=O)[C@H](C)C[C@@]2(C)O)O[C@H](C)C[C@@H]1N(C)C` was 121%. `CC(=O)O[C@@H]1CC[C@@]2(C)C(CC[C@]3(C)C2CC=C2C4CC(C)(C)CC[C@]4(C(=O)O)CC[C@]23C)C1(C)C` (stereo not given in full): the activity remaining was 96.2%.

`CCN1C[C@]2(OC(=O)c3ccccc3NC(C)=O)CCC(OC)[C@]34C1[C@H](CC23)[C@@]1(O)CC(OC)[C@H]2CC4C1(O)[C@H]2OC` (stereo not given in full): the activity remaining is 95.9%.

With `CC[C@H]1OC(=O)C[C@@H](O)[C@H](C)[C@@H](O[C@@H]2O[C@H](C)[C@@H](O[C@H]3C[C@@](C)(O)[C@@H](O)[C@H](C)O3)[C@H](N(C)C)[C@H]2O)[C@@H](CC=O)C[C@@H](C)C(=O)/C=C/C(C)=C/[C@@H]1CO[C@@H]1O[C@H](C)[C@@H](O)[C@@H](OC)[C@H]1OC`, the activity remaining was 112%. Take `C=C1CC[C@@]2(OC1)O[C@H]1CC3C4CC=C5C[C@@H](O)C[C@@H](O)[C@]5(C)C4CC[C@]3(C)[C@H]1[C@@H]2C` (stereo not given in full): the activity remaining is 113%. The value for `Cc1cc(O)c(C=O)c(O)c1C(=O)O` was 124%; that for `Nc1nc2ncc(=O)[nH]c2c(=O)[nH]1` was 121%. As for `CN1CCOC(c2ccccc2)c2ccccc2C1` (stereo not given), the activity remaining is 110%. The value for `C=Cc1c(C)/c2[n-]/c1=C\c1[n-]c(c(CC)c1C)/C=c1\[n-]c3c(c1C)C(=O)C(C(=O)[O-])C=3c1[n-]c(c(C)c1CCC(=O)[O-])\C=2.[Cu].[Na+].[Na+]` (stereo not given) was 77.9%; that for `CC(=O)c1ccc[nH]1` was 98.2%; that for `CC[C@]12CCCN3CCc4c(n(c5ccccc45)C(=O)C1)[C@@H]32` was 101%. Take `C1N2CN3CN1CN(C2)C3`: the activity remaining was 104%.

Take `CC(CCC(=O)O)[C@H]1CCC2C3CC[C@@H]4CCCC[C@]4(C)C3CC[C@@]21C` (stereo not given in full): the activity remaining is 108%.

Consider `C[C@H]1[C@H](C)CC[C@]2(C(=O)O)CC[C@]3(C)C(=CCC4[C@@]5(C)C[C@@H](O)[C@H](O)[C@@](C)(CO)C5[C@H](O)C[C@]43C)[C@H]12` (stereo not given in full), for which the activity remaining was 110%. To `CC12CC[C@H](CC1=O)C2(C)C` belongs 104%.

In the case of `C=C1C(=O)OC2CC1C(OC(C)=O)C/C(C)=C/CC/C(C)=C/CC[C@]2(C)O` (stereo not given in full), the activity remaining was 123%. In the case of `CON=C1C[C@]2(C[C@@H]3C[C@@H](C/C=C(\C)C[C@@H](C)/C=C/C=C4\CO[C@@H]5[C@H](O)C(C)=C[C@@H](C(=O)O3)[C@]45O)O2)O[C@H](/C(C)=C/C(C)C)[C@H]1C`, the activity remaining was 93.8%. To `O=C1CN(/N=C/c2ccc([N+](=O)[O-])o2)C(=O)N1` belongs 78.3%; to `CCN(CC)CCOC(=O)C(c1ccccc1)c1ccccc1`, 112%.

As to `NC(=O)c1ccc([N+](=O)[O-])cc1Cl`, the activity remaining is 107%. Consider `CC(=O)Nc1ccc(S(=O)(=O)Nc2ccc([N+](=O)[O-])cc2)cc1`, for which the activity remaining is 111%. Take `C=C1C[C@]23C[C@@]1(O)CC[C@H]2[C@@]12C=C[C@H](O)C(C)(C(=O)O1)[C@H]2[C@@H]3C(=O)O`: the activity remaining was 121%.

`COC(=O)C[C@H]1C(C)(C)C(=O)[C@@H]2CC3=C4CC(=O)O[C@@H](c5ccoc5)[C@]4(C)CCC3C1(C)C2=O` (stereo not given in full): the activity remaining is 102%. To `CC(=O)O[C@H]1CC[C@@]2(C)C(C[C@@H](OC(C)=O)[C@@]3(C)C4=CC(=O)O[C@@H](c5ccoc5)[C@]4(C)CCC23)C1(C)C` (stereo not given in full) belongs 89.5%; to `O=C(O)[C@@H](S)[C@@H](S)C(=O)O`, 49.3% (active); to `O=C1CC[C@]23/C=C/C(=O)NCCCCNCCCNC(=O)/C=C/c4ccc(c2c4)O[C@@H]3C1`, 117%.

In the case of `OC[C@@H](O)C(O[C@@H]1O[C@H](CO)[C@H](O)[C@H](O)[C@H]1O)[C@H](O)[C@@H](O)CO` (stereo not given in full), the activity remaining is 116%.

`CC1(C)CC23C(=O)CCC(O)C2(C)CCC13` (stereo not given): the activity remaining is 113%. The value for `CC(C)(C)CC(C)(C)c1ccc(O)c(Cc2ccc(Cl)cc2Cl)c1` was 110%; that for `CN[C@H]1C[C@@H](N)[C@H](O)[C@@H](O[C@@H]2O[C@H](CO)[C@@H]3OC4(O[C@@H]3[C@@H]2O)O[C@H](C(N)CO)[C@H](O)[C@H](O)[C@H]4O)[C@@H]1O` (stereo not given in full) was 122%. In the case of `COC(=O)C[C@H]1C(C)(C)C(=O)[C@@H]2CC3C4=CC(=O)O[C@@H](c5ccoc5)[C@]4(C)CCC3C1(C)C2=O` (stereo not given in full), the activity remaining is 120%. Consider `NC[C@H]1O[C@H](O[C@H]2[C@H](O)[C@@H](O[C@H]3O[C@H](CO)[C@@H](O)[C@H](N)[C@H]3O)[C@H](N)C[C@@H]2N)[C@H](N)[C@@H](O)[C@@H]1O`, for which the activity remaining is 108%. The value for `COc1cc2nc(N(C)CCCNC(=O)C3CCCO3)nc(N)c2cc1OC` (stereo not given) was 120%; that for `CC1=C(C(=O)O)N2C(=O)[C@@H](NC(=O)C(N)c3ccc(O)cc3)[C@H]2SC1` (stereo not given in full) was 103%; that for `CC(C(=O)O)c1ccc2c(c1)[nH]c1ccc(Cl)cc12` (stereo not given) was 109%. To `CN(C)CCc1c[nH]c2ccc(CS(=O)(=O)N3CCCC3)cc12` belongs 128%; to `Cc1cc(O)cc(C)c1Cl`, 94.5%.

Consider `COc1ccc(C(=O)/C=C/c2ccccc2)cc1`, for which the activity remaining is 106%. Regarding `COc1ccc(-c2cc(=O)c3c(OC)c(OC)c(OC)c(OC)c3o2)cc1OC`, the activity remaining was 122%. As for `COc1ccc([C@@H]2CC(=O)c3c(O)cc(O)cc3O2)cc1O`, the activity remaining is 115%. To `C/C1=C/CC(C)(C)/C=C/C/C(C)=C/CC1` belongs 122%; to `CC1CCc2cc(F)cc3c(=O)c(C(=O)O)cn1c23` (stereo not given), 119%; to `CC1(C)C2CC[C@]3(C)C(C(=O)C=C4[C@H]5C[C@@](C)(C(=O)O)CC[C@]5(C)CC[C@]43C)[C@@]2(C)CC[C@@H]1O` (stereo not given in full), 109%. With `CC(C(=O)O)c1ccc(C(=O)c2cccs2)cc1` (stereo not given), the activity remaining is 104%. To `CC(=O)O[C@]1(C)CC[C@@]23CC1C(C)(C)[C@@H]2CC[C@H]3C` belongs 102%. As for `COC(=O)Nc1nc2ccc(Sc3ccccc3)cc2[nH]1`, the activity remaining is 114%.

On to `C#C[C@]1(O)CCC2C3CCC4=C(CCC(=O)C4)C3CC[C@@]21C` (stereo not given in full), for which the activity remaining was 109%.

As for `COc1cc(CNC(=O)CCCC/C=C/C(C)C)ccc1O`, the activity remaining is 109%. The value for `O=C(/C=C/c1ccc(O)c(O)c1)OC(Cc1ccc(O)c(O)c1)C(=O)O` (stereo not given) was 116%. Consider `CC(=O)Nc1ccc(O)cc1`, for which the activity remaining was 90%. Take `O=C(OCC(O)CO)c1ccccc1Nc1ccnc2cc(Cl)ccc12` (stereo not given): the activity remaining was 119%.

In the case of `CC(=O)C1CC[C@H]2C3CC[C@H]4C[C@H](O)CC[C@]4(C)C3CC[C@]12C` (stereo not given in full), the activity remaining is 93.6%. Take `O=C(O)c1cn(-c2ccc(F)cc2)c2cc(N3CCNCC3)c(F)cc2c1=O`: the activity remaining was 118%. To `COc1ccc2c(c1)OC[C@@H](Cc1ccc(OC)c(OC)c1)[C@@H]2O` belongs 121%; to `CC(C(=O)O)c1cccc(Oc2ccccc2)c1` (stereo not given), 118%. To `Cc1ccc(C(=O)C(C)CN2CCCCC2)cc1` (stereo not given) belongs 113%.
